Compounds without any hit were thinned out: in the full panel of roughly 79,000, 15% have a hit. The source made the active and inactive calls. Cut-off read from the data, not from the text of the source: active = growth inhibition above about 70%; inactive = the rest.
Experiments:
[1] = NCI Yeast Anticancer Drug Screen. Data for the rad52 strain (AID 147);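 note: 0% = growth of vehicle-treated control cultures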; settings: S. cerevisiae rad52 mutant growth inhibition, hits give high values
Summary of the method: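 Compounds are applied to a genetically defined yeast strain lacking normal DNA damage repair, and inhibition of growth is expressed relative to cultures given vehicle only.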

[2] = NCI Yeast Anticancer Drug Screen. Data for the rad50EPP+ strain (AID 151);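 note: 0% = growth of vehicle-treated control cultures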; settings: S. cerevisiae rad50 mutant strain, hits give high values
Summary of the method: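 Compounds were applied to the rad50EPP+ yeast strain, which bears a defined DNA repair alteration, and growth inhibition was determined relative to vehicle-treated cultures.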

[3] = NCI Yeast Anticancer Drug Screen. Data for the mgt1 strain (AID 153); settings: S. cerevisiae mgt1 mutant growth inhibition, hits give high values
Summary of the method: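 Strain: mgt1 yeast, one of a set carrying defined DNA damage repair or cell cycle control alterations. Compound-treated growth compared with vehicle.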

[4] = NCI Yeast Anticancer Drug Screen. Data for the rad50 strain (AID 155);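 note: 0% = growth of vehicle-only cultures of the same strain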; settings: S. cerevisiae rad50 strain growth inhibition, hits give high values
Summary of the method: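 A DNA repair-deficient yeast mutant serves as the test organism; compound-induced growth inhibition is calculated against vehicle-treated cells.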

[5] = NCI Yeast Anticancer Drug Screen. Data for the mec2-1 strain (AID 157); settings: S. cerevisiae mec2-1 strain, hits give high values
Summary of the method: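 Strain: mec2-1 (DNA repair/cell cycle alteration). Compound exposure, then growth measured; inhibition expressed relative to vehicle.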

[6] = NCI Yeast Anticancer Drug Screen. Data for the rad14 strain (AID 159);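 note: 0% = growth of vehicle-treated control cultures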; settings: S. cerevisiae rad14 strain growth inhibition, hits give high values
Summary of the method: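 Vehicle-treated cultures served as the baseline for growth inhibition of a DNA repair-mutant yeast strain exposed to each compound.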

[7] = NCI Yeast Anticancer Drug Screen. Data for the sgs1 mgt1 strain (AID 161);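 note: 0% = growth of cultures given vehicle only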; settings: S. cerevisiae sgs1 mgt1 strain, hits give high values
Summary of the method: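 Read-out: growth inhibition vs vehicle controls. Cells: mutant yeast strain deficient in DNA damage repair.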

[8] = NCI Yeast Anticancer Drug Screen. Data for the CLN2oe strain (AID 163);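 note: 0% = growth of vehicle-only control cultures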; settings: S. cerevisiae CLN2oe strain, hits give high values
Summary of the method: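 Growth of a genetically modified yeast strain is measured after compound exposure and compared with cultures given vehicle alone.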

[9] = NCI Yeast Anticancer Drug Screen. Data for the cln2 rad14 strain (AID 165);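 note: 0% = growth equal to vehicle treated cultures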; settings: S. cerevisiae cln2 rad14 strain, hits give high values
Summary of the method: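 Compounds are applied to the cln2 rad14 yeast strain, and growth is then compared with that of vehicle-treated cultures to give inhibition.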

[10] = NCI Yeast Anticancer Drug Screen. Data for the bub3 strain (AID 167); settings: S. cerevisiae bub3 mutant strain, hits give high values
Summary of the method: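 Inhibition values come from growth of compound-treated mutant yeast normalised to vehicle-treated controls.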

[11] = NCI Yeast Anticancer Drug Screen. Data for the wt2 strain (AID 169);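 note: 0% = growth of vehicle-treated yeast cultures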; settings: S. cerevisiae wt2 strain growth inhibition, hits give high values
Summary of the method: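 This strain belongs to a panel of yeast strains with defined genetic alterations in DNA damage repair or cell cycle control. Compounds are applied, and growth inhibition is measured against vehicle-treated cultures.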

[12] = NCI Yeast Anticancer Drug Screen. Data for the mlh1 strain (AID 171);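 note: 0% = growth of vehicle-treated control cultures of the same strain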; settings: S. cerevisiae mlh1 strain growth inhibition, hits give high values
Summary of the method: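 Growth of the mutant yeast strain after compound exposure, expressed as inhibition relative to vehicle-only controls.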

[13] = NCI Yeast Anticancer Drug Screen. Data for the sgs1 strain (AID 173);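 note: 0% = growth of vehicle-only control cultures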; settings: S. cerevisiae sgs1 mutant, hits give high values
Summary of the method: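 Growth of a yeast strain bearing a defined genetic alteration is measured after compound treatment. Inhibition is expressed relative to vehicle-only controls.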

[14] = NCI Yeast Anticancer Drug Screen. Data for the mlh1 rad18 strain (AID 175); settings: S. cerevisiae mlh1 rad18 strain growth inhibition, hits give high values
Summary of the method: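 Read-out is yeast growth inhibition, calculated against vehicle-only controls. The compound was applied to a strain engineered with DNA damage repair alterations.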

[15] = NCI Yeast Anticancer Drug Screen. Data for the rad18 strain (AID 177); settings: S. cerevisiae rad18 mutant growth inhibition, hits give high values
Summary of the method: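 Growth of the mutant yeast strain after compound exposure, normalised to vehicle-only cultures.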

[16] = at 5.0 µM (retest, dose inferred, filed as 0.5)
[17] = at 50.0 µM (retest, dose inferred, filed as 5.0)

Measured: growth inhibition

O=NC1c2cccc3cccc(c23)C1N=O (stereo not drawn)
active: [1]; at 11.0 µM 75% | [1]; at 33.0 µM 90% | [1]; at 100.0 µM 94% | [2]; at 11.0 µM 81% | [2]; at 33.0 µM 92% | [2]; at 100.0 µM 93% | [3]; at 33.0 µM 86% | [3]; at 100.0 µM 94% | [4]; at 11.0 µM 84% | [4]; at 33.0 µM 93% | [4]; [17] 96% | [4]; at 50.0 µM 97% | [4]; at 100.0 µM 94% | [5]; [17] 94% | [5]; at 50.0 µM 94.3% | [6]; at 33.0 µM 92% | [6]; at 100.0 µM 97% | [7]; [17] 97% | [7]; at 50.0 µM 97.3% | [9]; [17] 92% | [9]; at 50.0 µM 80.5% | [10]; [17] 95% | [10]; at 50.0 µM 89% | [11]; at 33.0 µM 77% | [11]; at 100.0 µM 94% | [12]; at 33.0 µM 88% | [12]; at 100.0 µM 94% | [13]; at 33.0 µM 89% | [13]; at 100.0 µM 95% | [14]; [17] 98% | [14]; at 50.0 µM 97.3% | [15]; at 3.7 µM 70% | [15]; at 11.0 µM 94% | [15]; at 33.0 µM 95% | [15]; at 100.0 µM 95%
inactive: [1]; at 1.2 µM 14% | [1]; at 3.7 µM 33% | [2]; at 1.2 µM 11% | [2]; at 3.7 µM 41% | [3]; at 1.2 µM 4% | [3]; at 3.7 µM 12% | [3]; at 11.0 µM 47% | [4]; at 1.2 µM 19% | [4]; at 3.7 µM 49% | [4]; [16] 17% | [5]; at 1.2 µM -2% | [5]; at 3.7 µM 0% | [5]; [16] 13% | [5]; at 11.0 µM -1% | [5]; at 33.0 µM 31% | [5]; at 100.0 µM 45% | [6]; at 1.2 µM 4% | [6]; at 3.7 µM 25% | [6]; at 11.0 µM 40% | [7]; [16] 30% | [8]; at 1.2 µM 4% | [8]; at 3.7 µM 8% | [8]; at 11.0 µM 24% | [8]; at 33.0 µM 43% | [8]; at 100.0 µM 54% | [9]; [16] 6% | [10]; at 1.2 µM -10% | [10]; at 3.7 µM -20% | [10]; [16] -3% | [10]; at 11.0 µM 16% | [10]; at 33.0 µM 27% | [10]; at 100.0 µM 44% | [11]; at 1.2 µM 2% | [11]; at 3.7 µM 9% | [11]; at 11.0 µM 36% | [12]; at 1.2 µM 2% | [12]; at 3.7 µM 13% | [12]; at 11.0 µM 40% | [13]; at 1.2 µM 7% | [13]; at 3.7 µM 23% | [13]; at 11.0 µM 58% | [14]; [16] 48% | [15]; at 1.2 µM 22%

Reference: PubChem BioAssay (NCI)
